# Data as given in PubChem BioAssay (Tox21).
# Records with an inconclusive call do not appear. Active and inactive are the calls of the source. Calls follow the shape of the dose curve; as a rule, active = well fitted cell-killing curve with a large enough effect in the repeat runs; inconclusive = weak or mixed curves, or effect the other way; inactive = no such curve, though single readings can be large or run the other way.
# Assay: qHTS assay to identify small molecule antagonists of the vitamin D receptor (VDR) signaling pathway - cell viability counter screen (AID 743225); also: nearly all actives have a fitted effect of over 50% in size
# Settings: VDR-bla HEK293T viability, CellTiter-Glo luminescence, 16 h; series mostly up to 61 µM
# From the text: U.S. Tox21 Program National Center for Advancing Translational Sciences [NCATS] NIH Chemical Genomics Center [NCGC] U.S. Environmental Protection Agency [EPA] National Institutes of Environmental Health Sciences [NIEHS] National Toxicology Program [NTP] U.S. Food and Drug Administration [FDA] Tox21 Assay Overview: The vitamin D receptor (VDR), a member of nuclear hormone receptor superfamily, plays a critical role in calcium homeostasis and bone metabolism. It is also involved in cell differentiation and growth, and thrombogenicity. To identify the compounds that inhibit VDR signaling, the VDR-UAS-bla HEK 293T cell line (Invitrogen, Carlsbad, CA, USA) containing a beta-lactamase reporter gene under the control of an upstream activator sequence (UAS) was used to screen the Tox21 10K compound library. The cytotoxicity of the Tox21 compound library against the VDR-bla cell line was tested in parallel by measuring the cell viability using CellTiter-Glo assay (Promega, Madison, WI) in the same wells.
# Tox21 Assay Protocol Summary: VDR-bla cells were dispensed at 2,000 cells/5 uL of assay medium per well into black wall/clear-bottom 1536-well plates using a Multidrop Combi (Thermo Fisher Scientific, Waltham, MA) dispenser. After the assay plates were incubated at a 37C and 5% CO2 for 4 h, 23 nL of compounds dissolved in DMSO, positive controls or DMSO only was transferred to the assay plate by a Pintool station (Kalypsys, San Diego, CA), followed by addition of 1 uL of 1-alpha, 25-Dihydroxy Vitamin D3 (3 nM, final concentration in the wells) using a Bioraptr Flying Reagent Dispenser (FRD) workstation (Beckman Coulter, Indianapolis, IN). The plates were incubated at 37C and 5% CO2 for 16 h, and then 1 uL of LiveBLAzerTM B/G FRET substrate was added using a Bioraptr FRD. The plates were incubated at room temperature for 2 h and fluorescence intensity was measured by an Envision plate reader (PerkinElmer, Shelton, CT). For cell viability readout that measures cytotoxicity, 3 ul/well of CellTiter-Glo reagent was added into the assay plates using a Bioraptr FRD. After 30 min incubation at room temperature, the luminescence intensity in the plates was measured using a ViewLux plate reader (PerkinElmer).
row,SMILES,outcome
1,CC(CC(C#N)(c1ccccc1)c1ccccc1)N(C)C (stereo not given),inactive
2,O=C(NCO)NCO,inactive
3,O=C(Cc1ccccc1)OCc1ccccc1,inactive
4,C[C@]1(O)CC[C@H]2[C@@H]3CCC4=CC(=O)CC[C@]4(C)[C@@]3(F)[C@@H](O)C[C@@]21C,inactive
5,CS(=O)(=O)c1cc(C(F)(F)F)ccc1C(=O)c1cnoc1C1CC1,inactive
6,CCCCOC(=O)c1ccccc1C(=O)O,inactive
7,CC(C=O)Cc1ccc2c(c1)OCO2 (stereo not given),inactive
8,O=[N+]([O-])c1cccc(O)c1,inactive
9,Nc1cnn(-c2ccccc2)c(=O)c1Cl,inactive
10,CCCCOP(=O)(O)OCCCC,inactive
11,CC(=O)Nc1cc([As](=O)(O)O)ccc1O,inactive
12,CCOP(=S)(Oc1cnc(C(C)(C)C)nc1)OC(C)C (stereo not given),inactive
13,CC(C)(C)C(=O)C(Oc1ccc(Cl)cc1)n1cncn1 (stereo not given),inactive
14,CCN(CC)C(=O)[C@@H]1C=C2c3cccc4[nH]cc(c34)C[C@H]2N(C)C1,inactive
15,O=S(=O)(O)C(F)(F)C(F)(F)C(F)(F)C(F)(F)C(F)(F)C(F)(F)F,inactive
16,C=C(C)CN(CC)c1c([N+](=O)[O-])cc(C(F)(F)F)cc1[N+](=O)[O-],inactive
17,O=C1OC(CCN2CCCCC2)OC1(c1ccccc1)c1ccccc1 (stereo not given),inactive
18,COc1ncc(F)c2nc(S(=O)(=O)Nc3c(F)cccc3F)nn12,inactive
19,OC(c1ccc(F)cc1)(c1cncnc1)c1ccccc1Cl (stereo not given),inactive
20,COC(=O)c1ccccc1S(=O)(=O)NC(=O)N(C)c1nc(C)nc(OC)n1,inactive

row,SMILES,outcome
1,CCOC(=O)NC(=S)Nc1ccccc1NC(=S)NC(=O)OCC,inactive
2,CCCCOC(=O)[C@@H](C)Oc1ccc(Oc2ccc(C#N)cc2F)cc1,inactive
3,CCCCc1ccc(O)cc1,inactive
4,CNC(=O)N(C)c1nc2ccccc2s1,inactive
5,COc1cc(OC)nc(NC(=O)NS(=O)(=O)c2ncccc2C(=O)N(C)C)n1,inactive
6,O=C(Nc1ccccc1)N(Cc1ccc(Cl)cc1)C1CCCC1,inactive
7,CCOP(=S)(OCC)Oc1cc(-c2ccccc2)on1,inactive
8,C[N+](C)=CCl,inactive
9,CCCSP(=O)(OCC)Oc1ccc(Br)cc1Cl (stereo not given),inactive
10,CNNC,inactive
11,C#C[C@]1(O)C=C[C@H]2[C@@H]3CCC4=CC(=O)CC[C@@H]4[C@H]3CC[C@@]21CC,inactive
12,CCC1(c2ccccc2)C(=O)N=C(O)NC1=O (stereo not given),inactive
13,OCCSCSCCO,inactive
14,Clc1cccc(N2CCNCC2)c1,inactive
15,CCOc1nc(C(Cl)(Cl)Cl)ns1,inactive
16,CN1C[C@@H](NS(=O)(=O)N(C)C)C[C@@H]2c3cccc4c3c(cn4C)C[C@H]21,inactive
17,CN1C(=S)CN=C(c2ccccc2)c2cc(Cl)ccc21,inactive
18,CC(CCc1ccccc1)NC(C)C(O)c1ccc(O)cc1 (stereo not given),inactive
19,Cc1nnc2n1-c1sc(CCC(=O)N3CCOCC3)cc1C(c1ccccc1Cl)=NC2,inactive
20,O=NN1CCCCC1,inactive
